This passage reports outcome and AC50 results from PubChem BioAssay (EPA / NIEHS).

Assay [1] in a line: ATG_M_32_CIS: Attagene CIS-FACTORIAL HepG2 Assay for M32 Transcription Factor (Internal Marker) (AID 2282949).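 Note: background control marker of the multiplexed CIS panel rather than a real target.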 The following applies: HepG2 Attagene cis-factorial M32 reporter, mRNA; actives raise or lower the signal. Put shortly:
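HepG2 transfectants (cis-regulated reporter transcription units) dosed 24 h. Reporter mRNA by RT-PCR plus CE, analysed as gain or loss relative to DMSO.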

Assay [2] can be described thus: ATG_M_06_CIS: Attagene CIS-FACTORIAL HepG2 Assay for M06 Transcription Factor (Internal Marker) (AID 2282950). The following applies: HepG2 Attagene CIS-FACTORIAL M06 internal marker reporter; actives raise or lower the signal. Summed up: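 Steps: transfect HepG2 with multiplexed cis-element reporter constructs; dose chemical 24 h; extract RNA with DNase treatment; reverse-transcribe, PCR-amplify, 6-FAM label, HpaI digest; separate fragments by capillary electrophoresis. Activity fitted both directions versus DMSO.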

The target in assay [3] is Hypoxia-inducible factor 1-alpha (Homo sapiens) (UniProt Q16665). Kind of assay: ATG_HIF1a_CIS: Attagene CIS-FACTORIAL HepG2 Assay for human Hypoxia Inducible Factor 1 (HIF1A) (AID 2282951). The following applies: HepG2 Attagene cis-factorial HIF1a reporter transcription; actives raise or lower the signal. Summed up: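 Activity is fitted in both directions relative to DMSO. Reporter transcripts are read by RT-PCR, fluorescent primer extension and capillary electrophoresis after 24 h chemical treatment. The cells are HepG2 carrying transiently transfected cis-element-driven reporter units responding to endogenous factors.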

The target of assay [4] is Hepatocyte nuclear factor 6 (Homo sapiens) (UniProt Q9UBC0). Briefly: ATG_HNF6_CIS: Attagene CIS-FACTORIAL HepG2 Assay for human Hepatocyte Nuclear Factor 6 (HNF6) (AID 2282952). The following applies: HepG2 Attagene cis-factorial HNF6 reporter transcription; actives raise or lower the signal. Put shortly: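 First, HepG2 cells were transfected with the multiplexed cis reporter library and dosed with chemical for 24 h. Next, RNA was reverse-transcribed, PCR-amplified and fluorescently labelled. Finally, HpaI-digested fragments were read by capillary electrophoresis.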

For assay [5], the target named is Heat shock factor protein 1 (Homo sapiens) (UniProt Q00613). Kind of assay: ATG_HSE_CIS: Attagene CIS-FACTORIAL HepG2 Assay for human Heat Shock Transcription Factor 1 (HSE) (AID 2282953). The following applies: HepG2 HSE cis-reporter, Attagene RNA transcription; actives raise or lower the signal. Summed up:
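Cells were transfected with cis-element-driven reporter constructs, dosed for 24 h, then total RNA was reverse-transcribed and reporter cDNA amplified, FAM-labelled and digested with HpaI. Fragments were resolved by capillary electrophoresis; gain or loss was fitted against DMSO.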

Assay [6] is described as follows: ATG_MRE_CIS: Attagene CIS-FACTORIAL HepG2 Assay for human Metal Responsive Element (MRE) (AID 2282954). The following applies: HepG2 MRE cis-reporter transcription, Attagene multiplex; actives raise or lower the signal. Summed up: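 Measured here is mRNA induction from an MRE cis-element reporter in HepG2 after 24 h, quantified by fluorescence of labelled RT-PCR products on capillary electrophoresis; gain- and loss-of-signal fits use DMSO as baseline.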

Assay [7] is described as follows: ATG_PBREM_CIS: Attagene CIS-FACTORIAL HepG2 Assay for human Phenobarbital-responsive Enhancer Module (PBREM) (AID 2282955). The following applies: HepG2 PBREM cis-reporter, Attagene multiplexed transcription; actives raise or lower the signal. Put shortly:
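Endogenous transcription factor activity was read from reporter transcripts in transiently transfected human HepG2 liver cells after 24 h dosing. RT-PCR products were fluorescently labelled, HpaI-cut and sized by capillary electrophoresis; activity fitted bidirectionally against DMSO baseline.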

Assay [8] addresses Paired box protein Pax-6 (Homo sapiens) (UniProt P26367). Kind of assay: ATG_Pax6_CIS: Attagene CIS-FACTORIAL HepG2 Assay for human Paired Box 6 (PAX6) (AID 2282956). The following applies: HepG2 CIS-FACTORIAL PAX6 reporter transcription, RNA readout; actives raise or lower the signal. Put shortly: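 DMSO-referenced bidirectional fits of reporter mRNA fluorescence; HepG2 with transient cis-promoter MRTUs, 24 h post-dose, RT-PCR plus capillary electrophoresis detection.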

Assay [9] is described as follows: ATG_PXRE_CIS: Attagene CIS-FACTORIAL HepG2 Assay for human Pregnane X Receptor Element (PXRE) (AID 2282957). The following applies: HepG2 Attagene CIS-FACTORIAL PXRE reporter, mRNA; actives raise or lower the signal. Summed up: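 After a 24 h chemical incubation, total RNA from transfected HepG2 cells was reverse-transcribed and reporter cDNA amplified, FAM-labeled, HpaI-digested and sized by capillary electrophoresis. DMSO served as baseline for bidirectional curve fitting.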

Assay [10] in a line: ATG_PPRE_CIS: Attagene CIS-FACTORIAL HepG2 Assay for human Peroxisome Proliferator-activated Response Element (PPRE) (AID 2282958). The following applies: HepG2 PPRE cis-element reporter, Attagene transcription factor profiling; actives raise or lower the signal. Summed up:
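Endogenous PPRE-driven transcription is measured in HepG2 cells carrying transfected multi-reporter constructs. Reporter transcripts are quantified by RT-PCR, HpaI digestion and capillary electrophoresis 24 h after dosing. DMSO baseline, bidirectional fit.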

Assay [11] can be described thus: ATG_RORE_CIS: Attagene CIS-FACTORIAL HepG2 Assay for human RAR-related Orphan Receptor Element (RORE) (AID 2282959). The following applies: HepG2 Attagene cis-factorial RORE reporter, mRNA; actives raise or lower the signal. Summed up:
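RORE reporter transcripts reflecting endogenous factor activity were read after 24 h compound exposure of transfected HepG2 cells, using reverse transcription, PCR, fluorescent labelling and capillary electrophoresis sizing. Gain or loss fitted against DMSO.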

A short description of assay [12]: ATG_Sox_CIS: Attagene CIS-FACTORIAL HepG2 Assay for human SRY-box transcription factor (SOX) (AID 2282960). The following applies: HepG2 Attagene cis-factorial SOX reporter, mRNA; actives raise or lower the signal. Summed up:
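Reporter transcripts, measured by RT-PCR and capillary electrophoresis of labelled fragments, report endogenous SOX transcription factor activity. Transiently transfected human HepG2 cells receive chemical for 24 h; changes in either direction are fitted relative to DMSO.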

The target in assay [13] is Transcription factor Sp1 (Homo sapiens) (UniProt P08047). Kind of assay: ATG_Sp1_CIS: Attagene CIS-FACTORIAL HepG2 Assay for human Specificity Protein 1 (Sp1) (AID 2282961). The following applies: HepG2 Sp1 cis-reporter transcription, actives raise or lower the signal. Summed up: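 Read-out is reporter transcript level, measured by RT-PCR and fluorescent capillary electrophoresis after 24 h chemical treatment. System: transiently transfected HepG2 cells reporting endogenous transcription factor activity; gain or loss fitted against DMSO baseline.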

Assay [14] is described as follows: ATG_SREBP_CIS: Attagene CIS-FACTORIAL HepG2 Assay for human Sterol Regulatory Element Binding (SREBP) (AID 2282962). The following applies: HepG2 Attagene cis-factorial SREBP reporter, mRNA; actives raise or lower the signal. Summed up: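 In this cis-format assay, HepG2 liver cells express reporters controlled by promoter elements responsive to native transcription factors. Exposure lasts 24 h; reporter mRNA fluorescence from capillary electrophoresis gives the signal, fitted bidirectionally against DMSO.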

For assay [15], the target named is Signal transducer and activator of transcription 3 (Homo sapiens) (UniProt P40763). Kind of assay: ATG_STAT3_CIS: Attagene CIS-FACTORIAL HepG2 Assay for human Signal Transducer and Activator of Transcription 3 (STAT3) (AID 2282963). The following applies: HepG2, Attagene cis-factorial STAT3 reporter transcription; actives raise or lower the signal. Summed up:
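Fluorescence intensity of 6-FAM-labelled reporter fragments, separated by capillary electrophoresis after RT-PCR, gave the signal. Cells were HepG2 transfected with cis-element reporter units and treated 24 h; fitting was bidirectional relative to DMSO.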

Assay [16] can be described thus: ATG_TA_CIS: Attagene CIS-FACTORIAL HepG2 Assay for human TA Basal Promoter (AID 2282964). The following applies: HepG2 Attagene CIS-factorial TA basal promoter reporter; actives raise or lower the signal. Summed up:
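Steps: transfect HepG2 with MRTUs; dose 24 h; isolate RNA, DNase-treat, reverse-transcribe; PCR and FAM-label reporter cDNA; digest with HpaI 2h at 37 C; run capillary electrophoresis. Activity fitted both directions against DMSO.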

Assay [17] in a line: ATG_TCF_b_cat_CIS: Attagene CIS-FACTORIAL HepG2 Assay for human T-Cell-Factor with beta-catenin (TCF/b-cat) (AID 2282965). The following applies: HepG2 TCF/beta-catenin cis-reporter transcription, actives raise or lower the signal. Put shortly: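 Cells of the HepG2 line carry transiently transfected reporter units whose promoters respond to endogenous factors. Twenty-four hours post-dosing, reporter mRNA induction is measured by fluorescent RT-PCR and capillary electrophoresis, with DMSO as baseline.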

Assay [18] can be described thus: ATG_TAL_CIS: Attagene CIS-FACTORIAL HepG2 Assay for human TAL Basal Promoter (AID 2282966).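 Note: background control endpoint measuring basal TAL promoter reporter mRNA not a specific factor.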 The following applies: HepG2 Attagene cis-factorial TAL promoter reporter; actives raise or lower the signal. Put shortly:
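Basal-promoter background-control endpoint from a multiplexed HepG2 reporter panel. Cells were exposed 24 h, then reporter mRNA was read by RT-PCR/CE fluorescence and fitted in both directions relative to DMSO.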

A short description of assay [19]: ATG_TGFb_CIS: Attagene CIS-FACTORIAL HepG2 Assay for human Transforming Growth Factor (TGF) (AID 2282967). The following applies: HepG2 Attagene CIS TGFb reporter, mRNA transcription; actives raise or lower the signal. Summed up: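 Cells were dosed for 24 hours, after which total RNA was reverse-transcribed and reporter sequences amplified, labeled and sized by capillary electrophoresis. Activity was fitted in both directions against DMSO.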

A short description of assay [20]: ATG_VDRE_CIS: Attagene CIS-FACTORIAL HepG2 Assay for human Vitamin D Receptor Element (VDRE) (AID 2282968). The following applies: HepG2 VDRE cis-reporter transcription, actives raise or lower the signal. Put shortly: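 Compounds were applied for 24 h to HepG2 cells transfected with promoter-regulated reporter units. Total RNA was reverse-transcribed, and reporter amplicons were fluorescently labelled and sized by capillary electrophoresis.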

Several values for one entry are separate records, joined by “and”; a condition that tells them apart may be missing. Equal values may be shown once. The source holds several records for some structures; these can differ, active in one and inactive in another. Activity calls are given as the source filed them. Rule for the calls: active = hit-call score of the fitted dose curve at least 0.9, where 1 is the maximum; inactive = score below 0.9.

Chain of Hepatocyte nuclear factor 6 (Homo sapiens) (Q9UBC0 whole entry, looked up, the tested form may be a part): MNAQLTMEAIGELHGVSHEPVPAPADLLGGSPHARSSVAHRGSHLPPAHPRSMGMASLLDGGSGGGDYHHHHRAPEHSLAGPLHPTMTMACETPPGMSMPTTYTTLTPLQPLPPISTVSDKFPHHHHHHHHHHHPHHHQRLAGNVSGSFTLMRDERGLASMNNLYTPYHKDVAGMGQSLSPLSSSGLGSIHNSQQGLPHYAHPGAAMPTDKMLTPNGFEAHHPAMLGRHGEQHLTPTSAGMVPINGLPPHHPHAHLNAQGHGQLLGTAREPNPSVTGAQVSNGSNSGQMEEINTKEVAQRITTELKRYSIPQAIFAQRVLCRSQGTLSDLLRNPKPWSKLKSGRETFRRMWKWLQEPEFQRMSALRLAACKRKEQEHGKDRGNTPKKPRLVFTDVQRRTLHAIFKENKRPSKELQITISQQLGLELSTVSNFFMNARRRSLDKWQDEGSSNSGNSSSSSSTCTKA
Chain of Signal transducer and activator of transcription 3 (Homo sapiens) (P40763 whole entry, looked up, the tested form may be a part): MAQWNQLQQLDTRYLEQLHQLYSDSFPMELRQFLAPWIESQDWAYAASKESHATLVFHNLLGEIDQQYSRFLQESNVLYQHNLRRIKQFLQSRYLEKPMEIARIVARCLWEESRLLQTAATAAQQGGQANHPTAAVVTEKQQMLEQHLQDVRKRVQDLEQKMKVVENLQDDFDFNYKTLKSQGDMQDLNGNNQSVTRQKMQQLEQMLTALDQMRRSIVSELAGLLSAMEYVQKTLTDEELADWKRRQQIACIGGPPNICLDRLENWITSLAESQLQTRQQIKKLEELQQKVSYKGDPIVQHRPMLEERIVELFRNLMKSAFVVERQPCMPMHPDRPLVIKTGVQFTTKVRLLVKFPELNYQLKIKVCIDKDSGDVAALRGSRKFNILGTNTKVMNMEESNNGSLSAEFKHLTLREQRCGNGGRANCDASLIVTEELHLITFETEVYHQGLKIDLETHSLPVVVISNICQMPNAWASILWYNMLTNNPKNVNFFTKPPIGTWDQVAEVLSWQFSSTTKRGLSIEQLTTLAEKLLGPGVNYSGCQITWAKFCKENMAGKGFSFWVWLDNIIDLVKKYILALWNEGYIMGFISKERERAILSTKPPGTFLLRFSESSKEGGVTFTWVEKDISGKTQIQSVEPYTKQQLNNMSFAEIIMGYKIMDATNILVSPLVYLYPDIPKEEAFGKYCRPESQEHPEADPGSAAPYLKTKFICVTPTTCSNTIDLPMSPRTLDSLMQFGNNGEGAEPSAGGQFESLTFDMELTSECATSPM
Chain of Heat shock factor protein 1 (Homo sapiens) (Q00613 whole entry, looked up, the tested form may be a part): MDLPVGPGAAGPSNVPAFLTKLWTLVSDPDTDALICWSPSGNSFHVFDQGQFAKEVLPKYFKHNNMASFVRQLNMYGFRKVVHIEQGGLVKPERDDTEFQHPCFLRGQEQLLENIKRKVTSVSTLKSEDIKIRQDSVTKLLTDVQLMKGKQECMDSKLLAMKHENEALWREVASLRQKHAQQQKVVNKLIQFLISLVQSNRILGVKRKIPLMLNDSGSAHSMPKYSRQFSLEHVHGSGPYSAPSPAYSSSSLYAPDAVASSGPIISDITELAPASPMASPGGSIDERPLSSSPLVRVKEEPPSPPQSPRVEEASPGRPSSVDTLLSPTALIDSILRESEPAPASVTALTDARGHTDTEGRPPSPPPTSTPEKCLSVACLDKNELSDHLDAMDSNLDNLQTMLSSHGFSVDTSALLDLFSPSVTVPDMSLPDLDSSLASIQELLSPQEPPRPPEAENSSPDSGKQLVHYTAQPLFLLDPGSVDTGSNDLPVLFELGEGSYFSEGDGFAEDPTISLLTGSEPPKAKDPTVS
Chain of Hypoxia-inducible factor 1-alpha (Homo sapiens) (Q16665 whole entry, looked up): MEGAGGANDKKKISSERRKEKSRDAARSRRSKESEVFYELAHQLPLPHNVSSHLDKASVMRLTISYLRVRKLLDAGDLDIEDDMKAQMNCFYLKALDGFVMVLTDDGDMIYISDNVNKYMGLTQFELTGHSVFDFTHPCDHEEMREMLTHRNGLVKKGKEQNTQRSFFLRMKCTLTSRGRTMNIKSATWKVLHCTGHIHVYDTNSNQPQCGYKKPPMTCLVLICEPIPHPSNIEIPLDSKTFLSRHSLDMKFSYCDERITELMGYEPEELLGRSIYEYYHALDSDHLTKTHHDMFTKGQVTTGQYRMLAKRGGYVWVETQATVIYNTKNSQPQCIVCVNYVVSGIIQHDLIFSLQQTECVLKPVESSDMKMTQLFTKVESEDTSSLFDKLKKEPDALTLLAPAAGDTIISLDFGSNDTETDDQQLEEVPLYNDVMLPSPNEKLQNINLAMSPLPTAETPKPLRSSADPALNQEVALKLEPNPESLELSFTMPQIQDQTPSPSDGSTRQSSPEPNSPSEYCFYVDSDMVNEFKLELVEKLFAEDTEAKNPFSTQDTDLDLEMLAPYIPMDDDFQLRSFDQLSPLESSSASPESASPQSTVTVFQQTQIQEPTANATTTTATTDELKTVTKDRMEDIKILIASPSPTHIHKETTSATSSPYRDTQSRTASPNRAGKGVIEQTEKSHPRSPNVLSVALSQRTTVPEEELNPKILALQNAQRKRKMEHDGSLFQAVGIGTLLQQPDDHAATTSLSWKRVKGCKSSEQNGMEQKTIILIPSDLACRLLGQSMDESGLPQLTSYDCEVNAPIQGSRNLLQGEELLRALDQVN
Chain of Transcription factor Sp1 (Homo sapiens) (P08047 whole entry, looked up): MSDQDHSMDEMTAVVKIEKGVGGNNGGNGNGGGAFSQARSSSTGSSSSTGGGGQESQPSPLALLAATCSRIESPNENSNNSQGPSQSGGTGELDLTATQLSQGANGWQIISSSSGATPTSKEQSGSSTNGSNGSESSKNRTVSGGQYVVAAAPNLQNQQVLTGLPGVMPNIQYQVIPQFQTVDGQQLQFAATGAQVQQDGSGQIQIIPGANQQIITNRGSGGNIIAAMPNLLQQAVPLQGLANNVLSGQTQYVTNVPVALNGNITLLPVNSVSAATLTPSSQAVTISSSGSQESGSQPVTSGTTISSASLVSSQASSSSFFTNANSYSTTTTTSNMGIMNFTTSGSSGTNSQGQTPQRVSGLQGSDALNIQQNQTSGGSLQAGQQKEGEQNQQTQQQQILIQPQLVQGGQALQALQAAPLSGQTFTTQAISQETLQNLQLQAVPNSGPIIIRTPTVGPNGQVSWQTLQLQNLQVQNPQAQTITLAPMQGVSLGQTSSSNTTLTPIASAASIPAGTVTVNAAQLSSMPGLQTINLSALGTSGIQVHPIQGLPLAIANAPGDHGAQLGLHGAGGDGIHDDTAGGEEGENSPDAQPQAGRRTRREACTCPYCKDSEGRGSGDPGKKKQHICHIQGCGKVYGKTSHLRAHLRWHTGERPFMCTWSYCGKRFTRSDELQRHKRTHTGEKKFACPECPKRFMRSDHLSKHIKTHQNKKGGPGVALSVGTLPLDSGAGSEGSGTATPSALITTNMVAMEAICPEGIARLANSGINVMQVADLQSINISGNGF
Chain of Paired box protein Pax-6 (Homo sapiens) (P26367 whole entry, looked up): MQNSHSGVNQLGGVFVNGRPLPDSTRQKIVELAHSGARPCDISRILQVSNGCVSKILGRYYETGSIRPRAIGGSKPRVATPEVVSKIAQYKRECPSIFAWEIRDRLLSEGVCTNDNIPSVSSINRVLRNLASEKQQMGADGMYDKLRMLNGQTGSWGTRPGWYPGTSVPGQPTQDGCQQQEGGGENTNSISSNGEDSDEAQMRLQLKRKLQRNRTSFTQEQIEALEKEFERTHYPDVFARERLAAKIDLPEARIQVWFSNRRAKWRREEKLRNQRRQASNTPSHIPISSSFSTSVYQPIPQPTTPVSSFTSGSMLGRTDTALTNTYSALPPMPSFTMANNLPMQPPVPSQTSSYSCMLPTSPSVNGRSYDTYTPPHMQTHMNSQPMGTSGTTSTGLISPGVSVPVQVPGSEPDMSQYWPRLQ

Take `NNC(=O)CCCCC(=O)NN`: the compound was classed as inactive in [1], in assay [2], in [3], in [4], in assay [5] and in [6]. For the same compound, the outcome in assay [7], in assay [8], in assay [9], in [10], in assay [11] and in assay [12] was inactive. Further, the call in [13], in assay [14], in [15], in assay [16], in [17] and in [18] was inactive. Moreover, the compound was called inactive in [19] and in [20].

Regarding `Cc1cncc(C)c1`, the outcome in [1], in assay [2], in assay [3], in assay [4], in assay [5] and in assay [6] was inactive. The result in [7], in assay [8], in [9], in assay [10], in assay [11] and in assay [12] was inactive. The compound was called inactive in assay [13], in assay [14], in assay [15], in assay [16], in [17] and in [18]. Besides, the compound was called inactive in [19] and in assay [20].

`CN(C)c1ccc(C(=C2C=CC(=[N+](C)C)C=C2)c2ccccc2)cc1`: the call in assay [1], in assay [2], in [3], in [4], in assay [7] and in assay [9] was inactive. Besides, the call in assay [12], in assay [13], in [15], in assay [16], in assay [18] and in [19] was inactive. For the same compound, the concentration at half-maximal activity (AC50) (in general, the midpoint of the concentration-response curve, whichever way the signal moves) was 8.34 µM (active) in assay [4]; 1.46 µM (active) and 1.26 µM (active) in [5]; 1.46 µM (active) and 1.3 µM (active) in assay [6]; 1.36 µM (active) in assay [12]; 1.43 µM (active) in [13]; 0.752 µM (active) in [16]. For the same compound, the AC50 was 2.07 µM (active) and 2.43 µM (active) in [17]; 1.85 µM (active) in [19]; 1.82 µM (active) and 1.3 µM (active) in [20].
